The values below come from PubChem BioAssay AID1224921 (Broad Institute, 2016).

Among all 1,400 compounds or so, about 350 (25%) were called active. Roughly 2% stayed inconclusive and do not appear here. No rule for the calls is given here. Not all results are given here. Entries with a potency or affinity are not part of this list.

This assay is described as follows: C. difficile growth inhibition, confirmation, 4-point retest (AID 1224921).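 Also: plate controls were DMSO wells for no effect and levofloxacin 16 µg/mL wells for full effect.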 Conditions: Clostridioides difficile clinical isolate growth, OD600, 24 h, stronger effect = lower value; at 30 µM unless noted.
Take `CCC(=O)Nc1ccc2c(c1)C(=O)N(C)C[C@H](OC)[C@@H](C)CN(C(=O)CN1CCOCC1)[C@@H](C)CO2`: the max activity is -6.29% [at 0.5 µM] (inactive).
`CCCC#Cc1ccc([C@@H]2[C@@H](CO)N(S(=O)(=O)c3cccc(F)c3)[C@H]2C#N)cc1`: the max activity was 12.2% [at 1.95 µM] (inactive).
In the case of `CCC(=O)Nc1ccc2c(c1)OC[C@@H](C)N(C(=O)CC)C[C@@H](C)[C@@H](OC)CN(C)C2=O` it was 3.79% [at 0.5 µM] (inactive).
`C[C@H](CO)N1C[C@H](C)[C@H](CN(C)Cc2cccnc2)Oc2cc(C#CC3CCCC3)ccc2S1(=O)=O`: the max activity is 20.9% (inactive).
In the case of `COc1ccc(NC(=O)Nc2cccc3c2O[C@H](CN(C)C(=O)NC2CCCCC2)[C@@H](C)CN([C@@H](C)CO)C3=O)cc1` it was 7.95% (inactive).
For the compound `CO[C@@H]1CN(C)C(=O)c2cc(NC(=O)c3ccccc3)ccc2OC[C@H](C)N(C)C[C@@H]1C`, the max activity is 18.3% (inactive).
Turning to `CN(C)C(=O)C[C@H]1CC[C@H](NC(=O)C2CCOCC2)[C@@H](CO)O1`, the max activity is -6% (inactive).
In the case of `COCC(=O)N1C[C@@H](C)[C@@H](OC)CN(C)C(=O)c2ccc(NC(=O)NC(C)C)cc2OC[C@@H]1C` it was 17.9% (inactive); in that of `CCCC(=O)Nc1ccc2c(c1)C(=O)N(C)C[C@H](OC)[C@H](C)CN(Cc1ccccc1)[C@@H](C)CO2`, 25.4% (inactive); in that of `COCC(=O)Nc1ccc2c(c1)OC[C@@H](C)N(Cc1ccccc1OC)C[C@@H](C)[C@@H](OC)CN(C)C2=O`, 16.6% (inactive).
Under `CO[C@@H]1CN(C)C(=O)c2ccc(NC(C)=O)cc2OC[C@H](C)N(Cc2cccc(F)c2)C[C@H]1C` stands 17.2% (inactive).
In the case of `C[C@H]1CN([C@@H](C)CO)C(=O)c2c(c3ccccc3n2C)-c2ccccc2CO[C@H]1CN(C)Cc1cccc(C(=O)O)c1`, the max activity was -5.44% [at 0.5 µM] (inactive).
Under `COc1ccc(-c2ccc([C@@H]3[C@@H](C#N)N(C(=O)C4CCCC4)[C@H]3CO)cc2)cc1` stands 25.6% (inactive); under `C/C=C/c1ccc2c(c1)O[C@@H](CN(C)C(=O)Cc1ccncc1)[C@H](C)CN([C@@H](C)CO)S2(=O)=O`, 11.6% (inactive).
On to `C[C@@H]1CN([C@H](C)CO)S(=O)(=O)c2ccc(C#CC3CC3)cc2O[C@H]1CN(C)Cc1ccccc1F`, for which the max activity is 11.3% [at 1.95 µM] (inactive).
For `COCC(=O)Nc1ccc2c(c1)OC[C@@H](C)N(Cc1ccccc1)C[C@@H](C)[C@@H](OC)CN(C)C2=O`, the max activity is -9.27% [at 1.95 µM] (inactive).
Under `CCCNC(=O)Nc1ccc2c(c1)C(=O)N(C)C[C@@H](OC)[C@H](C)CN(Cc1ccccc1)[C@@H](C)CO2` stands 16.6% (inactive); under `COc1cccc(C#Cc2ccc3c(c2)O[C@@H](CN(C)C)[C@@H](C)CN([C@H](C)CO)S3(=O)=O)c1`, 29.6% (inactive).
Under `CC(C)CC#Cc1ccc2c(c1)O[C@@H](CN(C)Cc1cccnc1)[C@@H](C)CN([C@@H](C)CO)S2(=O)=O` stands 22.6% (inactive); under `O=C(C[C@@H]1C[C@H]2c3cc(NC(=O)Nc4ccc(C(F)(F)F)cc4)ccc3O[C@H]2[C@@H](CO)O1)NCCc1ccccc1`, 46.3% (inactive).
On to `COc1ccc(-c2ccc([C@@H]3[C@@H](C#N)N(C(=O)c4cccc(F)c4)[C@H]3CO)cc2)cc1`, for which the max activity was 19.5% (inactive).
Take `COc1ccc(C#Cc2ccc3c(c2)O[C@@H](CN(C)C)[C@H](C)CN([C@H](C)CO)S3(=O)=O)cc1`: the max activity is 12.4% [at 8 µM] (inactive).
Under `CCC(=O)Nc1ccc2c(c1)OC[C@@H](C)N(CC1CCCCC1)C[C@@H](C)[C@@H](OC)CN(C)C2=O` stands -9.08% [at 8 µM] (inactive); under `COc1cccc(NC(=O)N[C@H]2C=C[C@H](CC(=O)Nc3ccc(-c4ccccc4)cc3)O[C@@H]2CO)c1`, 43% (inactive); under `C[C@H]1CN([C@@H](C)CO)S(=O)(=O)c2ccc(C3=CCCCC3)cc2O[C@H]1CN(C)Cc1ccncc1`, 40.6% (inactive).
As to `C[C@H]1CN([C@@H](C)CO)C(=O)c2cc(/C=C/c3ccccc3)cnc2O[C@@H]1CN(C)C(=O)CN(C)C`, the max activity was -3.88% [at 0.5 µM] (inactive).
On to `C[C@H](CO)N1C[C@H](C)[C@@H](CN(C)Cc2cccnc2)Oc2cc(C3=CCCCC3)ccc2S1(=O)=O`, for which the max activity was 29% (inactive).
In the case of `N#C[C@@H]1[C@@H](c2ccc(C#Cc3ccccc3F)cc2)[C@H](CO)N1C(=O)C1CCCCC1` it was 38.8% (inactive); in that of `C[C@@H]1CN([C@@H](C)CO)C(=O)c2c(c3ccccc3n2C)-c2ccccc2CO[C@H]1CN(C)S(=O)(=O)c1cccc(C#N)c1`, 31.4% (inactive); in that of `O=C(C[C@@H]1C[C@H]2c3cc(NC(=O)Nc4ccc(C(F)(F)F)cc4)ccc3O[C@H]2[C@@H](CO)O1)NCc1ccc(Cl)cc1`, -9.79% [at 8 µM] (inactive).
Under `C[C@@H]1CN([C@H](C)CO)S(=O)(=O)c2ccc(C3=CCCCC3)cc2O[C@H]1CN(C)Cc1ccncc1` stands -20.4% [at 1.95 µM] (inactive).
In the case of `CN1C(=O)c2cc(NC(=O)c3ccc(C(F)(F)F)cc3)ccc2OC[C@H]2O[C@H](CC(=O)NCc3ccc4c(c3)OCO4)CC[C@H]21` it was -12.1% [at 0.5 µM] (inactive); in that of `C[C@@H]1CN([C@@H](C)CO)C(=O)c2cc(C#C[C@@H](C)O)cnc2O[C@@H]1CN(C)Cc1ccc(-c2ccccc2)cc1`, 27.9% (inactive).
Take `CCCNC(=O)[C@@H]1[C@@H](CO)[C@@H]2Cn3c(cccc3=O)[C@H]1N2C(=O)NCCC`: the max activity was -6.96% (inactive).
In the case of `CO[C@@H]1CN(C)C(=O)c2cc(NC(=O)Nc3cccc(Cl)c3)ccc2OC[C@H](C)N(C(=O)Nc2c(C)noc2C)C[C@H]1C` it was -9.85% (inactive); in that of `COC(=O)[C@H]1[C@H](CO)[C@H]2Cn3c(ccc(-c4cccc(F)c4)c3=O)[C@H]2N1S(C)(=O)=O`, 23.4% (inactive).
Take `COC(=O)[C@@H]1[C@@H](CO)[C@@H]2Cn3c(ccc(-c4cccc(F)c4)c3=O)[C@@H]2N1C(C)=O`: the max activity was 11.6% [at 8 µM] (inactive).
Under `COCC1CC(c2ccccc2)OC(c2ccc(NC(=O)CCCCCCC(=O)O)cc2)O1` (stereo not given) stands 17.9% (inactive).
In the case of `C[C@@H]1CN([C@@H](C)CO)S(=O)(=O)c2ccc(/C=C/c3ccccc3)cc2O[C@@H]1CN(C)Cc1cccnc1`, the max activity was -27.8% [at 1.95 µM] (inactive).
In the case of `CC(C)CC#Cc1ccc2c(c1)O[C@H](CN(C)Cc1ccc(F)cc1)[C@@H](C)CN([C@@H](C)CO)S2(=O)=O` it was 30.5% [at 1.95 µM] (inactive); in that of `CC(C)CC#Cc1ccc2c(c1)O[C@H](CN(C)Cc1ccc(F)cc1)[C@H](C)CN([C@H](C)CO)S2(=O)=O`, 23.3% [at 8 µM] (inactive).
In the case of `C[C@@H]1CN([C@H](C)CO)S(=O)(=O)c2ccc(/C=C/c3ccccc3)cc2O[C@H]1CN(C)C` it was 57% (inactive); in that of `C[C@H]1CN([C@@H](C)CO)S(=O)(=O)c2ccc(/C=C/c3ccccc3)cc2O[C@@H]1CN(C)C`, 16.2% (inactive).
On to `C[C@H]1CN([C@@H](C)CO)S(=O)(=O)c2ccc(/C=C/c3ccccc3)cc2O[C@@H]1CN(C)Cc1cccnc1`, for which the max activity was -24.8% [at 0.5 µM] (inactive).
In the case of `CO[C@H]1CN(C)C(=O)c2cc(NC(=O)NC(C)C)ccc2OC[C@H](C)N(Cc2ccccn2)C[C@@H]1C` it was -9.04% [at 1.95 µM] (inactive); in that of `C[C@H](CO)N1C[C@H](C)[C@H](CN(C)C(=O)C2CCC2)Oc2ncc(C#Cc3cccc(F)c3)cc2C1=O`, 15.1% [at 8 µM] (inactive).
In the case of `C[C@H](NC(=O)C[C@H]1C=C[C@@H](NC(=O)C2CCC2)[C@H](CO)O1)c1ccccc1` it was -11.6% (inactive); in that of `CNC[C@@H]1Oc2cc(-c3ccccc3F)ccc2S(=O)(=O)N([C@@H](C)CO)C[C@H]1C`, 20.5% (inactive).
Under `O=C(N[C@@H]1C=C[C@@H](CC(=O)N2CCCCC2)O[C@@H]1CO)c1ccc2c(c1)OCO2` stands 15.7% [at 8 µM] (inactive); under `CO[C@H]1CN(C)C(=O)c2cc(NS(=O)(=O)c3cccc(F)c3)ccc2OC[C@@H](C)N(Cc2cc(F)ccc2F)C[C@@H]1C`, 33.9% (inactive).
Turning to `C[C@H]1CN([C@@H](C)CO)S(=O)(=O)c2ccc(C#CCC3CCCC3)cc2O[C@@H]1CN(C)C`, the max activity is -13.1% [at 1.95 µM] (inactive).
In the case of `N#C[C@H]1[C@@H](c2ccc(C3=CCCCC3)cc2)[C@H](CO)N1S(=O)(=O)c1ccccc1` it was -7.4% [at 1.95 µM] (inactive); in that of `N#C[C@@H]1[C@@H](c2ccc(C#Cc3cccnc3)cc2)[C@@H](CO)N1C(=O)C1CCCCC1`, 27.2% (inactive).
In the case of `CCC(=O)N(C)C[C@H]1Oc2cc(C#CCC3CCCC3)ccc2S(=O)(=O)N([C@@H](C)CO)C[C@@H]1C` it was 24.3% (inactive); in that of `C[C@@H]1CN([C@@H](C)CO)S(=O)(=O)c2ccc(C#CCC3CCCC3)cc2O[C@H]1CN(C)C(=O)CN(C)C`, -17.9% (inactive).
Regarding `C[C@H](CO)N1C[C@H](C)[C@H](CN(C)C)Oc2cc(C#CCC3CCCC3)ccc2S1(=O)=O`, the max activity is 37% (inactive).
In the case of `C[C@@H]1CN([C@H](C)CO)S(=O)(=O)c2ccc(C#CCC3CCCC3)cc2O[C@@H]1CN(C)C` it was 14.7% [at 8 µM] (inactive); in that of `CO[C@H]1CN(C)C(=O)c2cc(NC(=O)NC(C)C)ccc2OC[C@@H](C)N(C)C[C@H]1C`, 4.11% (inactive); in that of `O=C(CN1CCOCC1)NCC[C@H]1CC[C@H](NC(=O)Cc2ccccn2)[C@@H](CO)O1`, -9.14% [at 0.5 µM] (inactive).
Under `CCCNC(=O)Nc1ccc2c(c1)C(=O)N(C)C[C@H](OC)[C@@H](C)CN(C)[C@H](C)CO2` stands -9.08% [at 8 µM] (inactive).
